Experiment [1] deals with POU1 (OCT1 POU domain) (human, UniProt P14859 260-458). Description: EMSA-SELEX-seq; no BOB1; 20 mM Tris-HCl pH 7.6, 140 mM NaCl, 10% glycerol, 0.5 mM EDTA, 0.05% Triton X-100, 0.1 mg/mL BSA, 0.1 mg/mL poly(dI-dC), 5 mM DTT, room temperature, 20 min; high values mean tight binding. Conditions: protein: recombinant; dsDNA, one strand shown. Summed up:
(§1)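 Binding preference is the percentage of sequenced 8-mers matching a motif pattern. Tagged POU-domain proteins expressed in E. coli BL21 were purified under denaturing conditions and renatured. For binding, 30 ng protein met 300 ng of a PCR-amplified double-stranded random 35-nt library, with or without 28 ng coactivator protein, in 20 μL Tris–HCl pH 7.6 binding buffer for 20 min at RT. Complex bands were cut from native 6% PAGE, eluted and PCR-amplified over four rounds, then Illumina-sequenced.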

The target in experiment [2] is T1, POU2 (OCT2 POU domain) (human, UniProt P09086 175-386).
T1 sequence: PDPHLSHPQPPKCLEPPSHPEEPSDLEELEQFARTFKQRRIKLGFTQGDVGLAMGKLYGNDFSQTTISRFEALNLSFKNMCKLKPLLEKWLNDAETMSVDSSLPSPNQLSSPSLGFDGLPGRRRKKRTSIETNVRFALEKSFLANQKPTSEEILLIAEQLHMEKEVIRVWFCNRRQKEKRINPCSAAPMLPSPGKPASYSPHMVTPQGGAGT
The description is as above. To be noted: protein: recombinant; dsDNA, one strand shown. Summed up: as §1

In experiment [3] the target is POU1 (OCT1 POU domain);BOB1 (OBF1, OCA-B) (human;human, UniProt P14859;Q16633 260-458;1-256, |). Briefly: EMSA-SELEX-seq; with BOB1 (ternary complex band); 20 mM Tris-HCl pH 7.6, 140 mM NaCl, 10% glycerol, 0.5 mM EDTA, 0.05% Triton X-100, 0.1 mg/mL BSA, 0.1 mg/mL poly(dI-dC), 5 mM DTT, room temperature, 20 min; high values mean tight binding. Conditions: protein: recombinant;recombinant; copies: 1;1; dsDNA, one strand shown. The essentials:
as §1

Experiment [4] concerns the target T2, POU2 (OCT2 POU domain);BOB1 (OBF1, OCA-B) (human;human, UniProt P09086;Q16633 175-386;1-256, |).
T2 sequence 1: T1 sequence
T2 sequence 2: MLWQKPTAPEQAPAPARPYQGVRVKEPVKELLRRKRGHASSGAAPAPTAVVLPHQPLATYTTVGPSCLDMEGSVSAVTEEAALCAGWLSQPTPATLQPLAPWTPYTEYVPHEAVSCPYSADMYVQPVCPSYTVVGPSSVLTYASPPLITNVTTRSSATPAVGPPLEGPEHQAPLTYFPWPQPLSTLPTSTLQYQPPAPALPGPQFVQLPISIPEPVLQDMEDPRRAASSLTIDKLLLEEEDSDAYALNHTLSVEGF
Described as above. To be noted: protein: recombinant;recombinant; copies: 1;1; dsDNA, one strand shown. The essentials: as §1

Sequence of POU1 (OCT1 POU domain) (P14859 260-458): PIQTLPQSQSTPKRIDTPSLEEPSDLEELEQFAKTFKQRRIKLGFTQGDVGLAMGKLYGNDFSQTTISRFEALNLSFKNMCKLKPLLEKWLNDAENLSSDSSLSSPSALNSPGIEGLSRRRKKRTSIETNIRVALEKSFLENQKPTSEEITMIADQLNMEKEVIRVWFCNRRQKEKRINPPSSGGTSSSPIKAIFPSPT

Consider ACGACAAT, for which the binding signal was 0.029 % of ANNNNAAN 8-mers in experiment [1], 0.0299 % of ANNNNAAN 8-mers in experiment [2], 0.025 % of ANNNNAAN 8-mers in experiment [3] and 0.0297 % of ANNNNAAN 8-mers in experiment [4].
In the case of ATCCCAAT, the binding signal in experiment [1] was 0.0317 % of ANNNNAAN 8-mers; in experiment [2] it was 0.038 % of ANNNNAAN 8-mers; in experiment [3], 0.025 % of ANNNNAAN 8-mers; in experiment [4] it was 0.033 % of ANNNNAAN 8-mers.
On the same counts, the results for AAGGTAAG are 0.0416 % of ANNNNAAN 8-mers, 0.0478 % of ANNNNAAN 8-mers, 0.0468 % of ANNNNAAN 8-mers and 0.0545 % of ANNNNAAN 8-mers.
Taken in the same sequence, the figures for AAATGAAT were 0.256 % of ANNNNAAN 8-mers, 0.273 % of ANNNNAAN 8-mers, 0.181 % of ANNNNAAN 8-mers and 0.239 % of ANNNNAAN 8-mers.
As for AAAACAAA, the binding signal is 0.158 % of ANNNNAAN 8-mers in experiment [1], 0.119 % of ANNNNAAN 8-mers in experiment [2], 0.262 % of ANNNNAAN 8-mers in experiment [3] and 0.125 % of ANNNNAAN 8-mers in experiment [4].
Regarding ACTTTAAG, the binding signal is 0.0336 % of ANNNNAAN 8-mers in experiment [1], 0.0299 % of ANNNNAAN 8-mers in experiment [2], 0.0332 % of ANNNNAAN 8-mers in experiment [3] and 0.0322 % of ANNNNAAN 8-mers in experiment [4].
On the same counts, the results for ACTGAAAC are 0.0164 % of ANNNNAAN 8-mers, 0.019 % of ANNNNAAN 8-mers, 0.0238 % of ANNNNAAN 8-mers and 0.0173 % of ANNNNAAN 8-mers.
Taken in the same sequence, the figures for AGAACAAT were 0.0378 % of ANNNNAAN 8-mers, 0.0414 % of ANNNNAAN 8-mers, 0.0293 % of ANNNNAAN 8-mers and 0.038 % of ANNNNAAN 8-mers.
Consider ATCCTAAG, for which the binding signal in experiment [1] is 0.0324 % of ANNNNAAN 8-mers; in experiment [2], 0.0299 % of ANNNNAAN 8-mers; in experiment [3], 0.0312 % of ANNNNAAN 8-mers; in experiment [4], 0.0405 % of ANNNNAAN 8-mers.
As to AAAGAAAA, the binding signal was 0.0988 % of ANNNNAAN 8-mers in experiment [1], 0.0892 % of ANNNNAAN 8-mers in experiment [2], 0.132 % of ANNNNAAN 8-mers in experiment [3] and 0.0693 % of ANNNNAAN 8-mers in experiment [4].
Consider ACGTTAAA, for which the binding signal is 0.0412 % of ANNNNAAN 8-mers in experiment [1], 0.0506 % of ANNNNAAN 8-mers in experiment [2], 0.0371 % of ANNNNAAN 8-mers in experiment [3] and 0.0421 % of ANNNNAAN 8-mers in experiment [4].
Regarding AAGTTAAG, the binding signal in experiment [1] is 0.0568 % of ANNNNAAN 8-mers; in experiment [2], 0.0742 % of ANNNNAAN 8-mers; in experiment [3] it was 0.0539 % of ANNNNAAN 8-mers; in experiment [4], 0.0636 % of ANNNNAAN 8-mers.
For ACGAGAAG, the binding signal in experiment [1] is 0.0217 % of ANNNNAAN 8-mers; in experiment [2] it was 0.0288 % of ANNNNAAN 8-mers; in experiment [3], 0.0269 % of ANNNNAAN 8-mers; in experiment [4] it was 0.0347 % of ANNNNAAN 8-mers.
On the same counts, the results for AAGAGAAT are 0.0728 % of ANNNNAAN 8-mers, 0.0806 % of ANNNNAAN 8-mers, 0.0738 % of ANNNNAAN 8-mers and 0.0553 % of ANNNNAAN 8-mers.
Taken in the same sequence, the figures for AAACTAAC were 0.0256 % of ANNNNAAN 8-mers, 0.0316 % of ANNNNAAN 8-mers, 0.03 % of ANNNNAAN 8-mers and 0.0289 % of ANNNNAAN 8-mers.
Turning to ACGCCAAT, the binding signal was 0.0137 % of ANNNNAAN 8-mers in experiment [1], 0.0184 % of ANNNNAAN 8-mers in experiment [2], 0.0195 % of ANNNNAAN 8-mers in experiment [3] and 0.0256 % of ANNNNAAN 8-mers in experiment [4].
On the same counts, the results for ACAAAAAG are 0.0549 % of ANNNNAAN 8-mers, 0.0489 % of ANNNNAAN 8-mers, 0.0683 % of ANNNNAAN 8-mers and 0.0429 % of ANNNNAAN 8-mers.
Taken in the same sequence, the figures for AAAGTAAT were 0.103 % of ANNNNAAN 8-mers, 0.14 % of ANNNNAAN 8-mers, 0.11 % of ANNNNAAN 8-mers and 0.0941 % of ANNNNAAN 8-mers.
With ACTGAAAA, the binding signal in experiment [1] is 0.0313 % of ANNNNAAN 8-mers; in experiment [2], 0.0363 % of ANNNNAAN 8-mers; in experiment [3] it was 0.0328 % of ANNNNAAN 8-mers; in experiment [4], 0.0363 % of ANNNNAAN 8-mers.
For AGTGGAAG, the binding signal was 0.0324 % of ANNNNAAN 8-mers in experiment [1], 0.0357 % of ANNNNAAN 8-mers in experiment [2], 0.0414 % of ANNNNAAN 8-mers in experiment [3] and 0.0405 % of ANNNNAAN 8-mers in experiment [4].
As for ATCTGAAG, the binding signal in experiment [1] was 0.0297 % of ANNNNAAN 8-mers; in experiment [2], 0.0409 % of ANNNNAAN 8-mers; in experiment [3], 0.0359 % of ANNNNAAN 8-mers; in experiment [4] it was 0.0413 % of ANNNNAAN 8-mers.
Taken in the same sequence, the figures for AGGCAAAT were 0.77 % of ANNNNAAN 8-mers, 0.546 % of ANNNNAAN 8-mers, 2.22 % of ANNNNAAN 8-mers and 2.15 % of ANNNNAAN 8-mers.
Take AATGCAAG: the binding signal in experiment [1] was 0.0671 % of ANNNNAAN 8-mers; in experiment [2] it was 0.0512 % of ANNNNAAN 8-mers; in experiment [3] it was 0.0749 % of ANNNNAAN 8-mers; in experiment [4], 0.0644 % of ANNNNAAN 8-mers.
Take AACCTAAT: the binding signal in experiment [1] is 0.0534 % of ANNNNAAN 8-mers; in experiment [2], 0.0875 % of ANNNNAAN 8-mers; in experiment [3], 0.0386 % of ANNNNAAN 8-mers; in experiment [4] it was 0.0438 % of ANNNNAAN 8-mers.
Regarding ACGCTAAG, the binding signal in experiment [1] is 0.0202 % of ANNNNAAN 8-mers; in experiment [2], 0.0167 % of ANNNNAAN 8-mers; in experiment [3] it was 0.0242 % of ANNNNAAN 8-mers; in experiment [4], 0.0231 % of ANNNNAAN 8-mers.
On the same counts, the results for AATAGAAC are 0.0381 % of ANNNNAAN 8-mers, 0.0541 % of ANNNNAAN 8-mers, 0.0382 % of ANNNNAAN 8-mers and 0.0462 % of ANNNNAAN 8-mers.
In the case of AAGTAAAG, the binding signal in experiment [1] was 0.0545 % of ANNNNAAN 8-mers; in experiment [2], 0.0541 % of ANNNNAAN 8-mers; in experiment [3], 0.0687 % of ANNNNAAN 8-mers; in experiment [4], 0.0545 % of ANNNNAAN 8-mers.
Turning to AGAGAAAC, the binding signal in experiment [1] was 0.0221 % of ANNNNAAN 8-mers; in experiment [2] it was 0.0247 % of ANNNNAAN 8-mers; in experiment [3], 0.0332 % of ANNNNAAN 8-mers; in experiment [4] it was 0.0231 % of ANNNNAAN 8-mers.
On to ATATCAAG, for which the binding signal is 0.0641 % of ANNNNAAN 8-mers in experiment [1], 0.0552 % of ANNNNAAN 8-mers in experiment [2], 0.0453 % of ANNNNAAN 8-mers in experiment [3] and 0.0479 % of ANNNNAAN 8-mers in experiment [4].
With ACCGTAAA, the binding signal is 0.0244 % of ANNNNAAN 8-mers in experiment [1], 0.0253 % of ANNNNAAN 8-mers in experiment [2], 0.0226 % of ANNNNAAN 8-mers in experiment [3] and 0.0173 % of ANNNNAAN 8-mers in experiment [4].

The values above are taken from article PMC10812921, “Transcriptional Coactivator BOB1 (OBF1, OCA-B) Modulates the Specificity of DNA Recognition by the POU-Domain Factors OCT1 and OCT2 in a Monomeric Configuration”.
